Screening data (PubChem)
An excerpt weighted towards active compounds, which were near 4.8% of everything screened.
USP1 inh = Inhibitors of USP1/UAF1: Primary Screen; recombinant USP1/UAF1, Ub-Rhodamine cleavage fluorescence; Potency, µM (top dose mostly 57.1 µM), without a hit: at the top dose activity change, negative = inhibition, hits mostly inhibitors; Ubiquitin carboxyl-terminal hydrolase 1 (Homo sapiens), O94782; 0.23% of 390,000 active; note: potency is the fitted concentration of half-maximal effect; % is set by controls: 0 for no effect and ±100 for the full control effect; nearly all actives have a fitted effect of over 60% in size
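High-throughput fluorogenic screen: 1nM USP1/UAF1 complex, Ub-Rho substrate 150nM final, 50mM HEPES pH 7.8 with 0.5mM EDTA, 0.1 mg/ml BSA, 1mM TCEP and 0.01% Tween-20.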
IL-1B inflam inh = qHTS for Inhibitors of Inflammasome Signaling: IL-1-beta AlphaLISA Primary Screen; THP-1 LPS/ATP IL-1B secretion, AlphaLISA, 16 h; hits give low values; activity change, % at 57.5 µM; 4.7% of 360,000 active; AID 743279, 2014; in the data active = activity change below about -50%; inconclusive = mostly about -30% to -49%; note: % is set by controls: 0 for no effect and ±100 for the full control effect
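Secreted IL-1B measured by AlphaLISA bead assay after 16 h compound exposure of THP-1 cells; compounds (final up to 57.5 uM) added 1 h before LPS (250 ng/mL) and ATP (1.25 mM) stimulation; lower signal means less secretion.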
USP2a inh = qHTS Assay for Inhibitors of Ubiquitin-specific Protease USP2a Using CHOP2 as the Reporter. Ubiquitin carboxyl-terminal hydrolase 2 (Homo sapiens), O75604. 0.01% of 330,000 active. Potency, µM (top dose mostly 38.3 µM), without a hit: at the highest dose activity change, negative = inhibition, most hits filed as inhibitors. USP2 core, Ub-CHOP2 coupled fluorogenic reporter, 485/531. AID 463254, 2010;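 note: potency is the fitted concentration of half-maximal effect; plate controls were DMSO wells for no effect and full inhibition by NEM control for full effect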
Target sequence (O75604 whole entry, looked up): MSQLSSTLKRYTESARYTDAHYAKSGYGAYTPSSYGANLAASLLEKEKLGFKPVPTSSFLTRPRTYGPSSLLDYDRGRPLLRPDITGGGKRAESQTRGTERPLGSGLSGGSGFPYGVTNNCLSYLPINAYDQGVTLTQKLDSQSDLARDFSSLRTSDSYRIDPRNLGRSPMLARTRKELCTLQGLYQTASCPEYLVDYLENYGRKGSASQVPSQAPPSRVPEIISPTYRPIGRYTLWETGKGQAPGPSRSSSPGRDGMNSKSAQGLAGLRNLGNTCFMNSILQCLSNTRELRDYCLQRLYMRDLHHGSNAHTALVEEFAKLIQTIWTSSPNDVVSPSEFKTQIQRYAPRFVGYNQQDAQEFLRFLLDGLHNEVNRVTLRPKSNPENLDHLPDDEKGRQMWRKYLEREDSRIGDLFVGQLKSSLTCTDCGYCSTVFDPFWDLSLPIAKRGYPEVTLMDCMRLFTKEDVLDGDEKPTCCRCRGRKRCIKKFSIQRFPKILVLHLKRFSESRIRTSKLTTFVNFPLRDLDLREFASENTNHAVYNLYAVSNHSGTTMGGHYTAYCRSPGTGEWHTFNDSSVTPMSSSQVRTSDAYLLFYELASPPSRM
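USP2 core (10nM final) preincubated 30min RT with compound in 20mM Tris-HCl pH 8.0, 2mM CaCl2, 2mM beta-mercaptoethanol, 0.05% CHAPS; 25nM Ub-CHOP2 plus 25nM reporter substrate added, fluorescence (Ex485/Em531) read after 60min.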
ATXN viability = Viability Counterscreen for Primary qHTS for Inhibitors of ATXN expression | S2 cells (HEK-293 line with an ATXN2-luciferase reporter) viability, CellTiter-Fluor protease fluorescence, 24 h | Potency, µM (titrated, usually from 56.7 µM), most hits filed as cytotoxic | 0.49% of 400,000 active; note: potency is the fitted concentration of half-maximal effect; nearly all actives have a fitted effect of over 40% in size
ATXN2 expr inh = Primary qHTS for Inhibitors of ATXN expression; Potency, µM (doses to about 57 µM), without a hit: at the top dose activity change, negative = inhibition, usual class: inhibitors; 0.72% of 360,000 active; AID 1745845, 2022; HEK-293 ATXN2-luciferase reporter, luminescence, 24 h; note: potency is the fitted concentration of half-maximal effect; % is set by controls: 0 for no effect and ±100 for the full control effect; nearly all actives have a fitted effect of over 55% in size
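qHTS (up to 57 uM final) was run with 24 h compound exposure of reporter cells at 37 °C. Each well was multiplexed: SteadyGlo luminescence measured ATXN2-luciferase expression after a fluorogenic Gly-Phe-AFC viability readout (25 uM final).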
The depositor's hits bear a star; i = inactive; ? = inconclusive; . = no result given; [ ] = another dose, or the depositor's remark. Unless noted, calls come from the whole dose curve; as a rule, active = well fitted curve in the direction sought with a large enough effect; inconclusive = small, poorly fitted or top-dose-only effect, or another doubt; inactive = no such curve, though single readings can be large; an effect the other way counts as inactive or inconclusive.

SMILES | USP1 inh | IL-1B inflam inh | USP2a inh | ATXN viability | ATXN2 expr inh
O=C(O)c1ccc(S(=O)(=O)N[C@H](Cc2c[nH]c3ccccc23)C(=O)O)cc1 | . | . | 5% | . | .
C[C@@H](O)[C@H](N)C(=O)O | . | . | . | i | 4%[25.6 µM]
COc1cccc(/C=N/Nc2nc3ccccc3[nH]2)c1O | -21% | -55* | 1% | ? | .
CCc1ccc(CNC(=O)c2cccc(-n3cnc4cccnc43)c2C)cc1 | -11% | . | . | . | .
O=S(=O)(Nc1nc2ccccc2nc1-[n+]1cccc(N=C([O-])c2ccc(Cl)cc2)c1)c1ccccc1 | ? | -73* | 0% | . | -17%
O=C(OCN1C(=O)c2ccccc2C1=O)c1cc(S(=O)(=O)N2CCOCC2)ccc1F | -7% | -57* | -1% | i | 4%
CN(C)CCCNC(=O)c1cc(C(=O)c2ccccc2)c[nH]1 | -20% | -19 | 1% | i | 1%
Cc1ccc2nc(-c3ccccc3)nn2c1 | -17% | 25 | . | i | 3.2µM*
O=C(Nc1ccccc1Cl)c1ccc2c(=O)n3c(nc2c1)CCC3 | -4% | -3 | 2% | ? | -22%
CN(C)CCCNC(=O)/C(=C\c1ccc(-c2cccc([N+](=O)[O-])c2)o1)NC(=O)c1ccccc1 | -5% | -119* | -6% | i | -9%
COc1cc(/C=N/NC(=S)Nc2cccc(S(=O)(=O)N(C)C)c2)ccc1O | 1% | -98* | 0% | i | 30%
CS(=O)(=O)Nc1cccc(NC(=O)C2Cc3c(-c4ccco4)ccnc3O2)c1 (centres undefined) | . | 0 | . | i | -24%
CCc1ccc(NC(=O)CSC2=C(C#N)C(c3ccco3)C3=C(CCCC3=O)N2)cc1 (centres undefined) | -20% | -90* | 2% | i | 17%
O=C(N/N=C(\c1ccccc1)c1ccccn1)c1ccccc1Cl | 0% | -104* | 2% | ? | 22µM*
N#C/C(=C(/O)c1ccccc1F)c1nc2cc(C(F)(F)F)ccc2s1 | ? | -9 | 2% | i | .
CC1(C)O[C@@H]2C[C@H]3[C@@H]4C[C@H](F)C5=CC(=O)C=C[C@]5(C)[C@@]4(F)[C@@H](O)C[C@]3(C)[C@]2(C(=O)CO)O1 | -24% | -54* | 5% | i | 1%
Cc1cc(C)nc(/N=C(\N)Nc2ccccc2-c2ccccc2)n1 | -17% | -98* | 2% | i | ?
CC(=O)NCCNc1nc(NC(C)C)nc2ccsc12 | . | 89 | . | i | 10%
S=C(NCCN1CCOCC1)Nc1cccc(Cl)c1 | -16% | 11 | 2% | i | 6%
CCCCCN(C(=O)CCC(=O)OCCOc1cccc(C)c1)c1c(N)n(CCCC)c(=O)[nH]c1=O | -5% | -4 | -2% | i | -30%
CCn1c(SCC(=O)c2c(N)n(C)c(=O)n(C)c2=O)nnc1-c1ccccc1 | . | . | 5% | . | .
COc1ccc2[nH]c3c(NCCC4=CCCCC4)ncnc3c2c1 | -16% | -105* | -2% | ? | ?
CN(C)C(=O)CCc1ccc2c3c([nH]c2c1)[C@]1(C)[C@@H](C(=O)N2CCOCC2)C[C@H](CC(=O)NCCCn2ccnc2)C(=O)N1CC3 | ? | 12 | 3% | i | 1%
CSc1cccc(NC(=O)c2ccc(CN3CCc4ccccc4C3)cc2)c1 | -15% | -88* | -10% | i | ?
COc1ccc(Nc2nc(S(=O)(=O)c3ccc(C)cc3)c(Cl)s2)cc1 | -5% | -91* | -4% | i | ?
SMILES | USP1 inh | IL-1B inflam inh | USP2a inh | ATXN viability | ATXN2 expr inh
CN(CC(=O)Nc1ccc(F)cc1)C(=O)c1cn(-c2ccccc2)nc1-c1cccs1 | -27% | -60* | 5% | i | -8%
NC(=O)COCCN1CCN(C(c2ccccc2)c2ccc(Cl)cc2)CC1 (centres undefined) | . | . | . | i | 2%
COc1cccc(CCN2CCC(CNS(=O)(=O)c3cc(-c4cc(C)no4)ccc3C)CC2)c1 | -17% | -62* | 2% | ? | .
CC(=O)Nc1ccccc1-c1nc2ccccc2n(C(C)C(=O)Nc2cc(Cl)ccc2C)c1=O (centres undefined) | -23% | . | . | ? | -7%
CNC(=O)c1nn(C)c2c1C(C)(C)Cc1cnc(Nc3ccc(N4CCN(C)CC4)cc3)nc1-2 | . | . | . | . | 1.7µM*
C[C@@H]1CCN(C(=O)CC#N)C[C@H]1N(C)c1ncnc2[nH]ccc12 | . | . | . | . | 33%
Cc1ccc(/C=C2\Sc3ccccc3C2=O)s1 | ? | 12 | 0% | ? | 48%
COc1cccc(C(=O)Nc2cccc(C(=O)OCc3cc(=O)n4c(C)csc4n3)c2)c1 | -9% | . | . | . | .
O=C1OCC(O)=C1Cc1ccccc1 | -9% | 6 | . | i | -1%
Cc1ccc2c(c1)c1ccc3c(c1n2C)C(=O)C=CC3=O | -22% | -3 | 6% | 10µM* | 10µM*
Cc1cc(Nc2cccc([N+](=O)[O-])c2)c2cccc(C)c2n1 | -15% | -95* | 2% | i | ?
CN1CCN(c2nc(-c3ccccc3O)nc3ccccc23)CC1 | -8% | 3 | -2% | i | -25%
COc1ccc(C(=O)/C=C/C(=O)N(CC(=O)NC2CCCCC2)Cc2cccs2)c(O)c1 | -30% | -100* | 0% | 27µM* | ?
C[C@@H]1CC[C@]2(C(=O)O)CC[C@]3(C)C(=CCC4[C@]56CC[C@@](O)(OC5)C(C)(C)C6CC[C@]43C)C2[C@H]1C (some centres undefined) | -22% | 38 | ? | 25µM* | ?
O=C(CSc1nnc(COc2ccc(Cl)cc2)o1)Nc1ccccc1 | -16% | . | . | i | 4%
O=c1[nH]cnc2c1C(c1ccccc1)c1c(nc[nH]c1=O)O2 | 7% | -12 | -1% | i | 11%
COCCN1Cc2cc3cc(C)ccc3nc2SC1=Nc1cccc(OC)c1 | -15% | -3 | -5% | i | 10%
O=C(Nc1ccc(Cl)cc1)C1CCCN(c2ncnc3c2nc2n3CCCCC2)C1 (centres undefined) | -10% | -59* | -4% | ? | ?
CS(=O)(=O)OCCCNCCCOS(C)(=O)=O | . | . | . | i | .
O=C(Cn1ncc(Cl)c(Cl)c1=O)N1CCN(S(=O)(=O)c2ccc3ccccc3c2)CC1 | -21% | -103* | 0% | . | ?
CN(C)/C=N/C(=S)Nc1ccc(Cl)c(Cl)c1 | -7% | -91* | 1% | i | 17%
C=CCn1c(O)c(/C=C2\C=NN=C2c2ccccc2)sc1=S | -17% | -59* | 2% | i | -11%
Cc1ccc([C@H]2C[C@H](n3cc(-c4ccc(F)cc4)nn3)[C@@H](O)CN2C(=O)c2cccs2)cc1 | ? | -51* | . | ? | -18%
CCCC(=O)N1N=C(c2ccccc2)CC1c1cn(C)c2ccccc12 (centres undefined) | -19% | -56* | -7% | ? | 17%
